# From PubChem BioAssay (NCATS)
# Inconclusive results are not listed. Values without a mark were called inactive. Calls of active or inactive are those of the source. Calls come from the whole dose curve; as a rule, active = well fitted inhibition curve with a large enough effect; inconclusive = small, poorly fitted or top-dose-only effect; inactive = flat fitted curve, though single readings scatter.
# Test system: NIH3T3
# Experiment: Cytotoxic Profiling of Annotated Libraries Using Quantitative High-Throughput Screening (AID 1296008); note: nearly all actives have a fitted effect of over 60% in size
# Conditions: Five cell lines viability, CellTiter-Glo ATP luminescence, 48-72 h; max response: hits give low values
# Procedure, shortened: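 Cells exposed to compounds for 48 or 72 hr at 37 degrees Celsius. Viability read as ATP-coupled luminescence with CellTiter-Glo after 10 min at room temperature.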
# % is set by controls: 0 for no effect and ±100 for the full control effect; potency is the fitted concentration of half-maximal effect.
SMILES,max response,Potency
C[S+](CC[C@H](N)C(=O)[O-])C[C@H]1O[C@@H](n2cnc3c(N)ncnc32)[C@H](O)[C@@H]1O (stereo partly drawn),-4.29%,–
c1ccc(N2CCN(CCc3nn[nH]n3)CC2)cc1,1.1%,–
COc1ccc(CNC(=O)c2cc(-c3cncc(C)c3)ncc2-c2nccs2)nc1OC,-26.3%,–
O=C1OCc2cc3cccc(O[C@@H]4O[C@H](CO)[C@@H](O)[C@H](O)[C@H]4O)c3c(O)c21,0.153%,–
Cc1ccc([N+](=O)[O-])cc1S(=O)(=O)N(C)/N=C/c1cnc2ccc(Br)cn12,–,461 nM (active)
CC(=O)C1=CCC2C3CCC4CC(O[C@@H]5O[C@H](CO)[C@@H](O[C@@H]6O[C@@H](C)[C@H](O)[C@@H](O)[C@H]6O)[C@H](O)[C@H]5O[C@@H]5O[C@H](CO)[C@@H](O)[C@H](O)[C@H]5O)CCC4(C)C3CCC12C (stereo partly drawn),-4.06%,–
Cc1cc(Nc2ncc3cc(-c4c(Cl)cccc4Cl)c(=O)n(C)c3n2)ccc1F,–,1460 nM (active)
COc1ccc(-c2ccc(-c3cn(C(=O)N4CCCCC4c4ccccc4)nn3)cc2)cc1 (stereo not drawn),1.57%,–
C=C1OC2CC(C(=O)O)C=CC2NC1=O (stereo not drawn),0.0418%,–
NC(=O)Nc1cc(-c2cccc(F)c2)sc1C(=O)NC1CCCNC1 (stereo not drawn),–,517 nM (active)
C=C1CCC2C(C)(C)CCC[C@]2(C)[C@H]1C/C=C(\CO)C(=O)C(=O)O (stereo partly drawn),-2.57%,–
CC1(C)CCCC2(C)C(CO)C(CO)=CCC12 (stereo not drawn),-1.37%,–
C[C@@H]1O[C@@H](O[C@H]2[C@@H]3C=CO[C@@H](O[C@@H]4O[C@H](CO)[C@@H](O)[C@H](O)[C@H]4O)[C@@H]3[C@@]3(CO)O[C@@H]23)[C@H](OC(=O)/C=C/c2ccc(O)c(O)c2)[C@H](O)[C@H]1O,-3.69%,–
